Measured values: PubChem BioAssay AID1259343 (VanderVen Lab, College of Veterinary Medicine, Cornell …, 2017)
The whole screen tested about 6,200 compounds, of which about 2,900 (47%) were called active. No stated cut-off is given here; in the data, active means inhibition above about 50%; inactive means the rest. The set was probably picked from earlier hits. This is one part of the list.

assay: Mycobacterium tuberculosis growth inhibition, primary screen (AID 1259343); conditions: inhibition: at 10 µM, active compounds read high; outcome: 10 uM

SMILES | inhibition
CCOC(=O)COc1ccc2c(=O)c(-c3ccc(Cl)cc3)c(C)oc2c1 | 84% (active)
CN(CC(=O)Nc1sc2c(c1C#N)CCCCC2)Cc1ccco1 | 49.1% (inactive)
Cc1cc(C)c2sc(NCC(C)C)nc2c1 | 13.6% (inactive)
Clc1ccccc1-c1nnc(SCc2ccccc2)o1 | 74.3% (active)
CCCc1nc(CN2Cc3ccccc3-c3ccccc3C2)no1 | -15.3% (inactive)
COc1ccc(NC(=O)CSc2n[nH]c(C3CC3)n2)cc1 | 78.8% (active)
O=C1N=c2ccccc2=C1N=Nc1c(O)[nH]c2c(Cl)cc(Cl)cc12 | 80% (active)
CCNC(=O)NC(=O)CSc1nnc(Nc2ccc(CC)cc2)s1 | 66.4% (active)
O=C1N(c2ccccc2)C(c2ccco2)C1(F)F (stereo unspecified) | 40.3% (inactive)
COc1ccc(Cc2nc(-c3ccc(Br)cc3)no2)cc1 | -10.8% (inactive)
COc1ccc(C(=O)c2ccccc2)c(O)c1O | 68.3% (active)
O=C(Cc1cccc(Cl)c1)N1CCOC(COc2cccc(C(F)(F)F)c2)C1 (stereo unspecified) | 17.4% (inactive)
COc1cccc(-c2cc(CC(=O)N3c4ccccc4CC3C)no2)c1 (stereo unspecified) | 38.3% (inactive)
O=C(COc1cccc(Cl)c1)N1CCC(CCc2ccc3c(c2)OCO3)CC1 | 43.2% (inactive)
CC(C)c1cc2c(c(O)c1O)[C@@]1(C(=O)O)CCCC(C)(C)C1CC2 (stereo partly specified) | 48.2% (inactive)
O=C(CC1CCCO1)NCc1cccc(OCc2ccccc2)c1 (stereo unspecified) | 39.5% (inactive)
COc1ccc(-c2c(C)nn3c(NCCc4ccccc4)cc(C)nc23)cc1OC | 65.5% (active)
Cc1cc(NC(=O)C(C)C)n(-c2nc3c(c(=O)[nH]2)CCC3)n1 | 101% (active)
Cc1ccc(OCC(O)Cn2c(C)cc(=O)n3ncnc23)cc1 (stereo unspecified) | -1.37% (inactive)
O=S(=O)(Nc1ccc(SC(F)F)cc1)c1ccc(F)c(F)c1 | 96.8% (active)
Cc1nn(-c2ccccc2)c(Cl)c1C(=O)Nc1ccccc1I | 28.9% (inactive)
Cc1cc(C)cc(Nc2nc(-c3ccc(F)cc3)cs2)c1 | 51.7% (active)
COC(=O)Cc1ccc(OCC(=O)NC(C)c2ccc(Cl)cc2)cc1 (stereo unspecified) | 20.1% (inactive)
Cc1sc2nc(-c3ccco3)oc(=O)c2c1C | -5.77% (inactive)
CC(O)CNc1ncnc2c1c(-c1ccccc1)cn2-c1ccc(Cl)cc1 (stereo unspecified) | 99.4% (active)
CC1Oc2ccccc2C=C1/C=N\Nc1nc2ccccc2[nH]1 (stereo unspecified) | 94.2% (active)

SMILES | inhibition
CCNC(=S)NN=C(C)c1ccc(Cl)s1 | -2.97% (inactive)
CSc1ccccc1NS(=O)(=O)c1ccc2ccccc2c1 | 11.2% (inactive)
CCNC(=S)n1ncc(C(=O)OCC)c1N | -17% (inactive)
Cc1cc(C)n(-c2cccc(CN(C)Cc3nc(-c4ccc5c(c4)OCO5)no3)c2)n1 | 45.7% (inactive)
O=C(NC(=S)NCCc1ccccc1)C1CCCCC1 | 68.9% (active)
CCCCc1ccc(Nc2nnc(SCC(=O)NC3CCCC3)s2)cc1 | 86% (active)
COc1ccc([C@@H](C)C(=O)c2ccc(O)cc2O)cc1 | 64.6% (active)
Cc1nn(C)cc1CN(C)C(=O)c1cccc(Cl)c1 | 101% (active)
Cc1cc(=O)[nH]c(-n2nc(C3CC3)cc2NC(=O)c2ccc(C(F)(F)F)cc2)n1 | 99.9% (active)
Cc1c(C(=O)NC2CCCCC2)oc2ccccc12 | 90.9% (active)
Cc1ccccc1C(c1ncccc1C)N(C)C(=O)C1CCN(CCCOc2ccc(F)cc2)CC1 (stereo unspecified) | 60.1% (active)
O=C(NC(C1CC1)C1CC1)C1CC(c2ccc(Cl)s2)=NO1 (stereo unspecified) | -31.9% (inactive)
CCN=c1scc(-c2ccc(C)c(C)c2)n1N=Cc1cccnc1 | -8.38% (inactive)
COc1ccc(-n2nnc3c(SCC(N)=O)ncnc32)cc1 | 14.3% (inactive)
COc1cc(C)c2c(=O)cc(-c3ccccc3)oc2c1 | 47.7% (inactive)
O=S(=O)(NC1CCN(C2CC2)CC1)c1cc(Cl)cc(Cl)c1 | 4.16% (inactive)
c1ccc(-c2cc(NCCCn3ccnc3)n3ncc(-c4ccccc4)c3n2)cc1 | -16.1% (inactive)
Cc1ccc(/C=C/c2nc3scc(CC(C)C)c3c(=O)[nH]2)s1 | -12.6% (inactive)
COc1ccccc1Nc1nnc(SCC(=O)c2ccc(O)c(O)c2)s1 | 83.9% (active)
CC(C)Cc1noc(CCCNC(=O)Nc2cccc(Cl)c2)n1 | 55.1% (active)
Cc1cc(=O)[nH]c(SCc2cc(-c3ccco3)on2)c1C#N | 20.5% (inactive)
CCOC(=O)C1=C(C)N(c2ccc3c(c2)OCCO3)C(=S)NC1c1cccc(F)c1 (stereo unspecified) | 1.48% (inactive)
Cc1ccc(/C=C2\CNC/C(=C\c3ccc(C)cc3)C2=O)cc1 | 27.8% (inactive)
CC(NC(=O)CCl)c1cc2ccccc2o1 (stereo unspecified) | 58.8% (active)
CCc1csc(Cn2cc(C(C)c3ccccc3)nn2)n1 (stereo unspecified) | -13.5% (inactive)
COc1ccc2c(C)nc(N=C(N)N)nc2c1 | 38.5% (inactive)

SMILES | inhibition
c1ccc(C(Cn2cncn2)NCc2cccs2)cc1 (stereo unspecified) | -11.6% (inactive)
O=S(=O)(Nc1cccc(Br)c1)c1ccc(Cl)s1 | 84.1% (active)
CCCCN1C(=O)C(=Cc2cccnc2)SC1=Nc1ccc(OC)cc1 | 87.8% (active)
O=C(NCC(=O)N1CCN(Cc2ccc(OC(F)(F)F)cc2)CC1)c1ccco1 | 94.3% (active)
O=c1c(Oc2ccccc2)coc2cc(O)ccc12 | 88.5% (active)
CCN(CC)CCN1CCN(c2ccnc3c(-c4cc(C(F)(F)F)cc(C(F)(F)F)c4)cnn23)CC1 | 37.6% (inactive)
O=C(O)c1cc2cc(Cl)ccc2[nH]1 | 56.1% (active)
O=[N+]([O-])c1cc(Cl)ccc1NS(=O)(=O)c1cccc(C(F)(F)F)c1 | -1.17% (inactive)
CC(Oc1ccc(Cl)cc1)C(=O)NC(C)c1cccs1 (stereo unspecified) | 94.5% (active)
Cc1noc(C)c1CCC(=O)Nc1ccc2oc3ccccc3c2c1 | 25.6% (inactive)
O=C(CSC1=NS(=O)(=O)c2ccccc2N1)Nc1ccccc1 | 31.9% (inactive)
Cc1[nH]n(-c2nc3ccccc3s2)c(=O)c1C=NC(C)c1ccccc1 (stereo unspecified) | 86.9% (active)
O=c1[nH]c(=S)[nH]c2sccc12 | -6.61% (inactive)
O=[N+]([O-])c1ccc(N2CCNCC2)cc1NC1C2CC3CC(C2)CC1C3 (stereo unspecified) | 83.1% (active)
COc1ccnc(NC2CCC(c3ccccc3)CC2)n1 (stereo unspecified) | 68.9% (active)
Cc1ccc(Cn2ncc3c(N4CCC(C)CC4)ncnc32)cc1 | 25.7% (inactive)
COc1ccc2cc(C(=O)NNC(=O)c3ccccn3)c(C)nc2c1 | 0.1% (inactive)
N#Cc1ccccc1Cn1nnc(-c2ccccc2)n1 | -34.2% (inactive)
O=C(NS(=O)(=O)CCc1ccccc1)c1cccs1 | 57% (active)
C#Cc1ccc(CN2CCC(C(=O)Nc3ccc(Oc4ccccc4)nc3)CC2)cc1 | -2.94% (inactive)
O=C(CNc1ccc(Cl)cc1F)N1CCN(c2ccccc2)CC1 | 16.7% (inactive)
Cc1ccc(-c2ccc(=O)n(Cc3ccccc3)n2)cc1 | 24% (inactive)
COc1ccc(CC2CCN(C(=O)Nc3cccc(F)c3)CC2)cc1 | 74.8% (active)
COc1cccc(OC)c1OCCOc1ccc(Br)cc1Cl | 82% (active)
NC(=O)C1CN(C2CCCCc3ccccc32)CCO1 (stereo unspecified) | 49.4% (inactive)
O=C(CN1CCCC1c1ccccc1)Nc1cc(F)cc(F)c1 (stereo unspecified) | 2.2% (inactive)

SMILES | inhibition
CC(C)CCc1nc(N2CCNCC2)c2cnn(-c3cccc(Cl)c3)c2n1 | 41.8% (inactive)
Nn1ccc2nc3ccn(CCC4=CCCCC4)c(=O)c3cc2c1=O | 85.4% (active)
COc1ccc(/C=C/CN2CCCC(CO)(Cc3cccc(Cl)c3)C2)cc1 (stereo unspecified) | inactive
CCCOc1ccc2c(c1)OCC(C(=O)Nc1cnn(C)c1)=C2 | -4.68% (inactive)
C(=NNC1=Nc2cccc3cccc1c23)c1ccccc1 | 15.1% (inactive)
O=C1NC(=S)SC1=Cc1cc(O)c(O)c(Cl)c1 | 88.3% (active)
COc1ccc2c(CC(=O)Nc3nc(CN4CCCCC4)cs3)coc2c1 | 26.5% (inactive)
O=C(NCc1cccc(COCc2ccco2)c1)c1ccccc1 | 14.8% (inactive)
CCc1c(C)nc(-n2nc(C)cc2NC(=O)c2ccc(C)c(C)c2)[nH]c1=O | 42.5% (inactive)
FC(F)(F)c1ccnc(NCC2COc3ccccc3O2)n1 (stereo unspecified) | 96.6% (active)
Cc1nc(NC(=O)c2cccc(Br)c2)oc1C | 94.3% (active)
CN=c1scc(-c2ccccc2F)n1N=Cc1ccc(SC)cc1 | -1.82% (inactive)
O=c1ccc(-c2ccc3c(c2)OCO3)nn1Cc1cccc2ccccc12 | -9.21% (inactive)
CCCCCCSc1s[nH]c(=O)c1C#N | inactive
O=S(=O)(c1ccc(Cl)cc1)c1nc(Nc2ccc(F)cc2F)sc1Cl | 82.6% (active)
Clc1ccc(N=C2SCC3CCCCN23)cc1 (stereo unspecified) | -1.03% (inactive)
Nc1scc(-c2ccc(Oc3ccccc3)cc2)[n+]1CCCS(=O)(=O)[O-] | 68.1% (active)
CCN(CC)c1ccc2cc(-c3csc(N/N=C\c4ccc(OC)cc4)n3)c(=O)oc2c1 | 25.9% (inactive)
O=C(c1cc(COc2cccc(C(F)(F)F)c2)on1)N1CCCN(c2ncccn2)CC1 | inactive
N#CC(c1ccccc1)c1cnn(-c2ccccc2)c(=O)c1Cl (stereo unspecified) | 101% (active)
Cc1sc2nc[nH]c(=S)c2c1-c1ccccc1 | 87.7% (active)
CCOC(=O)CCc1c(C)c2ccc(OCc3ccc(C(=O)OC)cc3)c(C)c2oc1=O | 36.8% (inactive)
N#Cc1ccccc1Sc1ccc(C(N)=O)cc1 | -41.2% (inactive)
